Measured values: PMC4336329 (PLoS ONE, 2015)
Among all 310,000 compounds or so, about 14,000 (4.5%) showed an effect of 50% or more. Effects have a minus sign here. For the sample, strong results were picked, then their nearest neighbours and some compounds at random.

Each compound was assayed against human ether-à-go-go-related gene (hERG) potassium channel (human, UniProt Q12809) (assay: primary screen, population patch clamp on CHO cells stably expressing hERG; higher = less effect of the substance).
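Further: peak tail current of the secondary pulse compared with the same well before compound.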

Chain of human ether-à-go-go-related gene (hERG) potassium channel (Q12809 whole entry, looked up): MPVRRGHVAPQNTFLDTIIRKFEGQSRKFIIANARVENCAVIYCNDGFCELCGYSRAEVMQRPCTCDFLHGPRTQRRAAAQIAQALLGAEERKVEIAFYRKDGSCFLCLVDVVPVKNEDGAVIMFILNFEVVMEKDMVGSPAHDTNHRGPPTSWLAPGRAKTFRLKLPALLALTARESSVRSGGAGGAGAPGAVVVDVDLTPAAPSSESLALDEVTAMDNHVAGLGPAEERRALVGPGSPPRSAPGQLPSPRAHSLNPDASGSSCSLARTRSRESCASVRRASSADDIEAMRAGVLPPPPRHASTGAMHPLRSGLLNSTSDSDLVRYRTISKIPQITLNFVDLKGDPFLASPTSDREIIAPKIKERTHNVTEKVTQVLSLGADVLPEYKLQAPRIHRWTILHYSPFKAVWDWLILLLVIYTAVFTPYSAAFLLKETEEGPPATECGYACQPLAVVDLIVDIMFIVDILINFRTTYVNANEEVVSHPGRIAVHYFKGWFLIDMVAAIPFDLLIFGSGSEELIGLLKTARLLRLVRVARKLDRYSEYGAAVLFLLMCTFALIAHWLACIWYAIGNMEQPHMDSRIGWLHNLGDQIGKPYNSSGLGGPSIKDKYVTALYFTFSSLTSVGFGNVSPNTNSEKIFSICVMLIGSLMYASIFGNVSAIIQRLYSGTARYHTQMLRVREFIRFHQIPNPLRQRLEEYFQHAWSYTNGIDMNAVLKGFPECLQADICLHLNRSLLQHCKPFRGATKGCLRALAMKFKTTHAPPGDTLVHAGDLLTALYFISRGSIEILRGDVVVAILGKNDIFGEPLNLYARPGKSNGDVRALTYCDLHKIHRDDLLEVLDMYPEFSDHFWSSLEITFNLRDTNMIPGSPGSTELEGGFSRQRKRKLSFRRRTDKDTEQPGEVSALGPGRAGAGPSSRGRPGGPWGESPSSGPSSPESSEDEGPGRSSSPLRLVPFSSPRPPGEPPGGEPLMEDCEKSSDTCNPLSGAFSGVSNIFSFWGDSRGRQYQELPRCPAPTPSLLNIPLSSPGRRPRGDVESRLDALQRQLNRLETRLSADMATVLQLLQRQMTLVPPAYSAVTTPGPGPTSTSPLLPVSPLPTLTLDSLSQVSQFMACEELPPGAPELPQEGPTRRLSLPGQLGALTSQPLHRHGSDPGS

Row | Structure (SMILES) | hERG current change (%, negative = inhibition) at 10uM
1 | COc1ccc(/C=C(\NC(=O)c2ccccc2)C(=O)N2CCN(C)CC2)cc1 | -76.3%
2 | CC12COC3(C(=O)Nc4ccc(F)cc4)CC1CCC32C (centres unmarked) | -18%
3 | Cc1cc(C)cc(N(C(=O)CNC(=O)c2ccco2)C(C(=O)NC2CCCCC2)c2ccncc2)c1 (centres unmarked) | -10%
4 | COc1ccc(OC)c(C2=NS(=O)(=O)N(C)C(C(=O)NCc3cccs3)=C2)c1 | -28%
5 | COc1ccccc1C(=O)C1CCCN(Cc2ccc3c(c2)OCCO3)C1 (centres unmarked) | -40.5%
6 | COCCOC(=O)c1c(C)n(C)c2ccc(OC(=O)c3ccco3)cc12 | -2.37%
7 | O=C(N/C(=C/c1cccc([N+](=O)[O-])c1)C(=O)N1CCCCC1)c1ccco1 | -2.24%
8 | N=c1c(C(=O)NCc2ccccc2)cc2c(=O)n3ccccc3nc2n1Cc1ccco1 | -76.4%
9 | Br.O=C(CN1C2=NCCN2c2ccccc21)c1ccc2c(c1)OCO2 | -60.9%
10 | c1ccc(-c2noc(-c3ccc4c(c3)OCO4)n2)cc1 | -3.33%
11 | Cc1ccc2c(c1)C1CN(C)CCC1N2C(=O)/C(C#N)=C/c1ccc2c(c1)OCO2 (centres unmarked) | -21.2%
12 | CCn1nnnc1-c1ccc(OC)c(S(=O)(=O)Nc2ccc(C)c(C)c2)c1 | -2.9%
13 | O=C(CN1CCN(Cc2ccc(F)cc2)CC1)NCCc1ccccc1 | -13.6%
14 | Cc1cc(=O)n(C)c(=O)n1CCCCCCOc1ccc([N+](=O)[O-])cc1 | -63.9%
15 | CN(C)c1ccc(CNC(=O)CCNS(=O)(=O)c2cc(Br)cnc2N)cc1 | 12%
16 | CCOC(=O)CSc1nc(-c2ccncc2)ccc1C#N | -61.6%
17 | COc1ccc(-n2c(O)c(/C=N/n3cnnc3)c3ccccc3c2=O)cc1 | -1.22%
18 | CSCC(=O)N1CCCC(C(=O)c2cc(F)ccc2F)C1 (centres unmarked) | -1.1%
19 | CN1CCN(/N=C/c2ccc(-c3ccc([N+](=O)[O-])cc3)o2)CC1 | -66%
20 | Cc1cc(C(=O)COC(=O)CN(C)S(=O)(=O)c2ccc(Cl)cc2)c(C)n1CC1CCCO1 (centres unmarked) | -55.2%
21 | COc1ccc(-c2noc(=O)n2Cc2ccccc2Cl)cc1 | -8.73%
22 | COc1ccccc1N/C(=N/S(=O)(=O)c1ccc(C)cc1)c1ccccc1 | -31%
23 | Cc1ccc(N(C(=O)CCC(=O)Nc2ccccn2)C(C(=O)NC(C)C)c2ccc(F)cc2)cc1 (centres unmarked) | 21.4%
24 | CCOc1ccc(NC(=NCc2ccc3c(c2)OCO3)SC2CC(=O)N(c3ccc(OCC)cc3)C2=O)cc1 (centres unmarked) | -1.29%
25 | Cc1sc2nc(CN3CCOCC3)nc(Oc3ccc(NC(=O)c4ccco4)cc3)c2c1C | -38.9%
26 | Cc1ccccc1OC(C)C(=O)NC1CCCC1 (centres unmarked) | -2.63%
